Experimental data: PubChem BioAssay (Tox21)
Records with an inconclusive call do not appear. Activity calls are given as the source filed them. Unless noted, calls come from the whole dose curve.

Tests used:
[1] = Nuclear factor erythroid 2-related factor 2/antioxidant responsive element (Nrf2/ARE) small molecule agonists: qHTS cell viability counter screen in human keratinocytes (AID 1919968; active = well fitted curve in the direction sought with a large enough effect in the repeat runs; an effect the other way counts as inactive or inconclusive; note: nearly all actives have a fitted effect of over 55% in size)
In short: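 HaCaT ARE reporter line, 1,500 cells/well; 5 h settle, 37 C/5% CO2; cpd in DMSO pinned; 23 h exposure; CellTiter-Fluor, 1 h; fluorescence.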

[2] = Nuclear factor erythroid 2-related factor 2/antioxidant responsive element (Nrf2/ARE) small molecule agonists: luciferase reporter gene qHTS assay in human keratinocytes (AID 1919969); note: nearly all actives have a fitted effect of over 35% in size
[3] = target: Gonadotropin-releasing hormone receptor (Homo sapiens) (UniProt P30968); experiment: Human gonadotropin-releasing hormone receptor (GnRHR) small molecule agonists, calcium flux assay in GnRHR-HEK293 cells (AID 1920063); note: nearly all actives have a fitted effect of over 35% in size
Sequence of Gonadotropin-releasing hormone receptor (Homo sapiens) (P30968 whole entry, looked up): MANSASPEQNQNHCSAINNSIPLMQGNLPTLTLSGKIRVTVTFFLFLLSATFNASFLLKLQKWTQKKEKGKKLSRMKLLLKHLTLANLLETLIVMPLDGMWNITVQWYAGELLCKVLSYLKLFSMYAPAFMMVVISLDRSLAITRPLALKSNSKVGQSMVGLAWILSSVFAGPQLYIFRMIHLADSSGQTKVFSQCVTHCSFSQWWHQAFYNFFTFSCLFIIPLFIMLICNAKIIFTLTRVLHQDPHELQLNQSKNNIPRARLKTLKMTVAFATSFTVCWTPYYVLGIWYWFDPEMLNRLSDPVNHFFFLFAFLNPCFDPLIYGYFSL
In short: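 GnRHR-HEK293, 1500 cells/well, 18 h 37 C/5% CO2; Ca dye 1 h 37 C; cpd pinned (DMSO), agonist mode; kinetic FL 480/540, 3 min, 1 s reads; 15 conc, n=3.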

[4] = target: KiSS-1 receptor (Homo sapiens) (UniProt Q969F8); experiment: Human kisspeptin (KISS1R) small molecule agonists, calcium flux assay in KISS1R-HEK293 cells (AID 1920064; active = well fitted curve in the direction sought with a large enough effect in the repeat runs; an effect the other way counts as inactive or inconclusive)
Sequence of KiSS-1 receptor (Homo sapiens) (Q969F8 whole entry, looked up): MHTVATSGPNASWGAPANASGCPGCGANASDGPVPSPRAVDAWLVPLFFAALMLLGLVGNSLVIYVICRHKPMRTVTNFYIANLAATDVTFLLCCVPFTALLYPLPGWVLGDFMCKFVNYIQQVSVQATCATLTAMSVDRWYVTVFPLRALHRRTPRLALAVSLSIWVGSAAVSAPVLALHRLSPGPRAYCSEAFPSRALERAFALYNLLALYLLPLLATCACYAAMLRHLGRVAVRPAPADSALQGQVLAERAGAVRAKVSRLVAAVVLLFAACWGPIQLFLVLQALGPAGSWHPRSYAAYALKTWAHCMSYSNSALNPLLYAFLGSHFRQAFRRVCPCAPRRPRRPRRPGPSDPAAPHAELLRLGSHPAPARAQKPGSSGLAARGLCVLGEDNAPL
In short: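 Stable human KISS1R HEK293 line; 18 h plating, 37 C/5% CO2; calcium dye 1 h 37 C; compound pin transfer; kinetic fluorescence Ex/Em 480/540, 3 min.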

[5] = p53 small molecule agonists, cell-based qHTS assay with rat liver microsomes: qHTS cell viability counter screen (AID 1963580); note: nearly all actives have a fitted effect of over 45% in size
In short: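 In HCT-116 cells carrying a p53 response element-bla reporter, compounds were metabolically activated in situ by rat liver microsomes with NADPH over 16 h. Cell ATP content then served as the cytotoxicity measure.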

[6] = cAMP Responsive Elements (CRE) small molecule agonists, cell-based qHTS assay (AID 1963590)
In short: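 HEK 293T CRE-bla, 2,000 cells/well, 18 h preincubation 37 C/5% CO2; cpds (DMSO) pinned, 3 h; LiveBLAzer B/G FRET substrate, 2 h RT.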

[7] = cAMP Responsive Elements (CRE) small molecule antagonists, cell-based qHTS assay (AID 1963591; active = well fitted inhibition curve with a large enough effect in the signal ratio in the repeat runs, not every such curve was filed as active; the % refers to the signal ratio)
In short: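 Beta-lactamase reporter read by FRET substrate (LiveBLAzer B/G) after 2 h at room temperature. CRE-bla HEK293T cells had received compound plus 0.25 uM (final) NKH477 for 3 h at 37 °C.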

[8] = target: Beta-2 adrenergic receptor (Homo sapiens) (UniProt P07550); experiment: Adrenergic beta2 receptor (ADRB2) small molecule antagonists, cell-based qHTS assay (AID 1963592); note: series mostly up to about 92 µM; nearly all actives have a fitted effect of over 50% in size
Sequence of Beta-2 adrenergic receptor (Homo sapiens) (P07550 whole entry, looked up): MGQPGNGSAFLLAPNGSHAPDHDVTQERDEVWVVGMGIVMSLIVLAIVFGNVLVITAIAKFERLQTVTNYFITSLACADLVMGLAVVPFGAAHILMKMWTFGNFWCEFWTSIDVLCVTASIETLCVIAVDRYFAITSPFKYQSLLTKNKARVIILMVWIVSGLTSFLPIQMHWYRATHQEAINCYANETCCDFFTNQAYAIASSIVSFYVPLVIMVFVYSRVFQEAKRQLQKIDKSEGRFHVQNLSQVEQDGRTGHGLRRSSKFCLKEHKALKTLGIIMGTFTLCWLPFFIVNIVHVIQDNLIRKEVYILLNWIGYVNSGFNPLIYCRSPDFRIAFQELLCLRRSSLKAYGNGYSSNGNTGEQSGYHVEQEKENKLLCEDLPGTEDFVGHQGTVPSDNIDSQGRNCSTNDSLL
In short: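 Cells (CHO, stable ADRB2 overexpression) incubated 18-20hr at 37C; compounds added from DMSO; agonist mix (1nM isoproterenol, 100uM IBMX, 25uM Ro-20-1724) added; 0.5hr RT; d2-cAMP and anti-cAMP-cryptate added; 1hr RT; 665/615 nm read.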

[9] = p53 small molecule agonists, cell-based qHTS assay with rat liver microsomes (AID 1963578)
In short: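 p53RE-bla cells, 4,000/well, pre-incubated 5 h, then given compounds plus rat liver microsomes (0.5 mg/mL final) and NADPH (0.5 mg/mL final). Incubation 16 h at 37 C; beta-lactamase reporter read by LiveBLAzer fluorescence after 2 h at room temperature.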

[10] = p53 small molecule agonists, cell-based qHTS assay with human liver microsomes: qHTS cell viability counter screen (AID 1963579); note: nearly all actives have a fitted effect of over 45% in size
In short: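 p53RE-bla cells, 4,000/well, dosed 5 hours after plating, with human liver microsomes (0.5 mg/mL final) plus NADPH (0.5 mg/mL final), 16 hours at 37 C. Viability read as CellTiter-Glo luminescence after 30 min at room temperature.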

[11] = p53 small molecule agonists, cell-based qHTS assay (AID 1963582; active = well fitted activation curve with a large enough effect in the signal ratio in the repeat runs, not every such curve was filed as active; the % refers to the signal ratio)
In short: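 Reporter line: p53RE-bla. Pre-incubation 5 h, 37 C, 5% CO2; compound (DMSO, pin tool) 16 h, 37 C; B/G FRET substrate 2 h RT; fluorescence intensity read.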

[12] = target: Beta-2 adrenergic receptor (Homo sapiens) (UniProt P07550); experiment: Adrenergic beta2 receptor (ADRB2) small molecule agonists, cell-based qHTS assay (AID 1963593);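 note: CHO cells stably overexpressing human ADRB2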
In short: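 CHO cells stably over-expressing ADRB2 were plated overnight at 37C, then dosed with compounds plus a stimulation mix containing 100uM IBMX and 25uM Ro-20-1724 for 0.5hr at room temperature. cAMP was measured by HTRF competition, 1hr.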

[13] = target: D(2) dopamine receptor (Homo sapiens) (UniProt P14416); experiment: Dopamine D2 receptor (DRD2) small molecule agonists, cell-based qHTS assay (AID 1963594); note: nearly all actives have a fitted effect of over 35% in size
Sequence of D(2) dopamine receptor (Homo sapiens) (P14416 whole entry, looked up): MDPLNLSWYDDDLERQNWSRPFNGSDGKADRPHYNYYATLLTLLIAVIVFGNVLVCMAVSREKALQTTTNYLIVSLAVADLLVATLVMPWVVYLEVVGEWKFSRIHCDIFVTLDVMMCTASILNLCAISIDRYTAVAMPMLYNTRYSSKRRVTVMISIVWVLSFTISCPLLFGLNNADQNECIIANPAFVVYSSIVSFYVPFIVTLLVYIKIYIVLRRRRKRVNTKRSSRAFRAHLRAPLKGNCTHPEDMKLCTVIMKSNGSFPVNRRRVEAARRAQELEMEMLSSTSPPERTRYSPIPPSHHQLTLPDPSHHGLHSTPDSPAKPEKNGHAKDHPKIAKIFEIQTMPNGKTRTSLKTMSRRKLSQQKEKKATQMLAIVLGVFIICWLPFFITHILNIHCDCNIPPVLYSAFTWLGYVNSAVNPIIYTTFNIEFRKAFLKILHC
In short: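 HEK293 cells stably expressing DRD2 were cultured 24 h at 37 C, then given Ro20-1724 (0.1 mM final) and compounds for 10 min at room temperature. NKH477 (200nM) was then added for 30 min. cAMP was read by HTRF.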

[14] = p53 small molecule agonists, cell-based qHTS assay with human liver microsomes (AID 1963577)
In short: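 p53RE-bla cells, 4,000/well, compound added after 5 h, with human liver microsomes 0.5 mg/mL and NADPH 0.5 mg/mL final; 16 h at 37 C, then LiveBLAzer 2 h RT, fluorescence.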

[15] = p53 small molecule agonists, cell-based qHTS assay: qHTS cell viability counter screen (AID 1963581); note: nearly all actives have a fitted effect of over 45% in size
In short: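 HCT-116 p53RE-bla cells, 4,000/well, plated 5 h before compound pin transfer; 16 h at 37 C; bla substrate 2 h RT; then CellTiter-Glo, 30 min RT, luminescence.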

[16] = target: 5-hydroxytryptamine receptor 2A (Homo sapiens) (UniProt P28223); experiment: 5-hydroxytryptamine receptor 2A (HTR2A) small molecule antagonists, cell-based qHTS assay (AID 1963586); note: nearly all actives have a fitted effect of over 45% in size
Sequence of 5-hydroxytryptamine receptor 2A (Homo sapiens) (P28223 whole entry, looked up): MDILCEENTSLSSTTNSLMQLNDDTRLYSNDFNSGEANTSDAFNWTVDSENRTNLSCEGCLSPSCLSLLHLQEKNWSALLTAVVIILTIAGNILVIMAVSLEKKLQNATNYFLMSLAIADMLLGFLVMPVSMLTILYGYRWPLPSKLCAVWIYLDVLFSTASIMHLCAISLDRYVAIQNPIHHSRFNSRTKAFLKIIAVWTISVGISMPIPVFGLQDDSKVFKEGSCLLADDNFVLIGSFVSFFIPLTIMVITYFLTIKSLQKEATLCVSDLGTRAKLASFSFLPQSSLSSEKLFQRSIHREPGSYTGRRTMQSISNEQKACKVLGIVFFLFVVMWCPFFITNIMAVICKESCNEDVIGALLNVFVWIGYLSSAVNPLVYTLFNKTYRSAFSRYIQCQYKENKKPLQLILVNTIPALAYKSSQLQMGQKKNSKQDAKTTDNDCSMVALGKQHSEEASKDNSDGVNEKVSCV
In short: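 Antagonist-mode intracellular calcium assay: DOI (4 nM) added after 5 min compound pre-incubation at room temperature to dye-loaded HTR2A-CHO cells. Fluorescence followed for 3 min, sampled every second.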

[17] = target: 5-hydroxytryptamine receptor 2A (Homo sapiens) (UniProt P28223); experiment: 5-hydroxytryptamine receptor 2A (HTR2A) small molecule agonists, cell-based qHTS assay (AID 1963587); note: nearly all actives have a fitted effect of over 30% in size
In short: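 HTR2A-CHO cells, plated 18 h at 37 C/5% CO2, dye-loaded 1 h at 37 C; compounds in DMSO added by pin tool (agonist mode). Intracellular calcium flux read as kinetic fluorescence on FDSS over 2 min at 1 s intervals.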

[18] = target: Muscarinic acetylcholine receptor M1 (Homo sapiens) (UniProt P11229); experiment: Cholinergic receptor muscarinic 1 (CHRM1) small molecule antagonists, cell-based qHTS assay (AID 1963588); note: nearly all actives have a fitted effect of over 40% in size
Sequence of Muscarinic acetylcholine receptor M1 (Homo sapiens) (P11229 whole entry, looked up): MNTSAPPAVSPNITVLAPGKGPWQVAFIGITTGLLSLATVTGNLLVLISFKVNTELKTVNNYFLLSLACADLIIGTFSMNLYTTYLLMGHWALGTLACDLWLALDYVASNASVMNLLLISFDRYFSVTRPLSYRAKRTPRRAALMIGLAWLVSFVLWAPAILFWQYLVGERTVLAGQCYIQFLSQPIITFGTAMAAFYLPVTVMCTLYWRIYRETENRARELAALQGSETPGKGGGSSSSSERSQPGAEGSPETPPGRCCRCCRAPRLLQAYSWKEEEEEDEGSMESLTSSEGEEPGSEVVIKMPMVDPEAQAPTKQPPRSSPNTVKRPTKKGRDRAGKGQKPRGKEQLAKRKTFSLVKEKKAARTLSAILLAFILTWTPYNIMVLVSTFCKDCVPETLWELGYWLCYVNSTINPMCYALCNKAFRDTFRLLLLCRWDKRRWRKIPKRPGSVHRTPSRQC
In short: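 CHRM1-CHO calcium-flux assay, antagonist mode. Cells were seeded 18 h, dye-loaded 1 h at 37 C and given compound for 5 min at RT, then acetylcholine was added at 50nM. FDSS fluorescence was read 3 min; 15 concentrations, three runs.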

[19] = target: Muscarinic acetylcholine receptor M1 (Homo sapiens) (UniProt P11229); experiment: Cholinergic receptor muscarinic 1 (CHRM1) small molecule agonists, cell-based qHTS assay (AID 1963589); note: nearly all actives have a fitted effect of over 35% in size
In short: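 Human M1 in stable CHO line; 18 h plating, 1 h dye load 37 C; cpd added (agonist mode); Ca2+ fluorescence kinetic read, 1 s intervals; 15 conc, 3 runs.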

[20] = target: D(2) dopamine receptor (Homo sapiens) (UniProt P14416); experiment: Dopamine D2 receptor (DRD2) small molecule antagonists, cell-based qHTS assay (AID 1963595; active = well fitted inhibition curve with a large enough effect in the signal ratio in the repeat runs, with a control signal flat; the % refers to the signal ratio)
In short: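 Antagonist mode in DRD2-HEK293 cells: after compound addition with 0.1 mM Ro20-1724, cells received quinpirole (12 nM) and NKH477 (200 nM) for 30 min at room temperature; HTRF cAMP read after 1 h detection.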
% is set by controls: 0 for no effect and ±100 for the full control effect.

CC(C)Cn1cnc2c(N)nc3ccccc3c21
inactive: activity change, negative = cytotoxicity [1] -5.63% [at 19 µM] | activity, positive = activation [2] 7.96% [at 19 µM] | activity change [3] -1.43% [at 11.8 µM, stronger effect = higher value] | activation [4] 1.32% [at 15.8 µM] | activity change, negative = cytotoxicity [5] -0.545% [at 13.5 µM] | activation [6] 3.84% [at 19 µM] | activity change, negative = inhibition [7] 2.85% [at 18.9 µM] | activity change, negative = inhibition [8] -12.1% [at 19 µM]

CCCCNc1ccc(C(=O)OCCN(C)C)cc1
inactive: Potency [1] | Potency [2] | Potency [3] | outcome [4] | Potency [9] | Potency [10] | Potency [5] | Potency [11] | Potency [6] | Potency [7] | Potency [8] | Potency [12] | Potency [13]

CCOC(=O)CCc1ccccc1
inactive: Potency [1] | Potency [2] | Potency [3] | outcome [4] | Potency [14] | Potency [9] | Potency [10] | Potency [5] | Potency [15] | Potency [11] | Potency [16] | Potency [17] | Potency [18] | Potency [19] | Potency [6] | Potency [7] | Potency [8] | Potency [13] | Potency [20]

C=CCSSCCC
inactive: Potency [1] | Potency [2] | Potency [3] | outcome [4] | Potency [9] | Potency [10] | Potency [5] | Potency [11] | Potency [16] | Potency [17] | Potency [18] | Potency [19] | Potency [6] | Potency [7] | Potency [8] | Potency [12] | Potency [13] | Potency [20]

CCCCOCCOC(=O)CCCCCCCCC(=O)OCCOCCCC
inactive: Potency [1] | Potency [2] | Potency [3] | outcome [4] | Potency [9] | Potency [5] | Potency [15] | Potency [11] | Potency [16] | Potency [17] | Potency [18] | Potency [19] | Potency [6] | Potency [7] | Potency [12] | Potency [13] | Potency [20]

Nc1ccc(S(=O)(=O)O)cc1
inactive: Potency [1] | Potency [2] | Potency [3] | outcome [4] | Potency [9] | Potency [10] | Potency [5] | Potency [11] | Potency [16] | Potency [17] | Potency [18] | Potency [19] | Potency [6] | Potency [7] | Potency [8] | Potency [13] | Potency [20]

O=C(OCC(COC(=O)c1ccccc1)(COC(=O)c1ccccc1)COC(=O)c1ccccc1)c1ccccc1
inactive: Potency [1] | Potency [2] | Potency [3] | outcome [4] | Potency [10] | Potency [5] | Potency [15] | Potency [17] | Potency [18] | Potency [19] | Potency [7] | Potency [12] | Potency [13] | Potency [20]

C=COC(=O)C(C)(CC)CCC(C)C (configuration not stated)
inactive: Potency [1] | Potency [2] | Potency [3] | outcome [4] | Potency [9] | Potency [10] | Potency [5] | Potency [11] | Potency [16] | Potency [18] | Potency [19] | Potency [6] | Potency [7] | Potency [8] | Potency [13] | Potency [20]
